Data published in PubChem BioAssay (NCATS).
Inconclusive results are not listed. The source made the active and inactive calls. Calls follow the shape of the full dose curve.

Assay: Primary qHTS to identify inhibitors of SARS-CoV-2 cell entry (AID 1645846); also: nearly all actives have a fitted effect of over 45% in size
Conditions: SARS-CoV-2 pseudovirus cell entry assay, luminescence; activity change, negative = inhibition: at 57.1 µM (top of the series) unless noted
How it was run: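 HEK293-ACE2 (Expi293F, stable hACE2), 1500 cells/well, o/n 37C; cpd 23 nL pin, 1 h; MLV-PP w/ SARS-CoV-2-S (Wuhan-Hu-1, Δ19 C-term); 48 h 37C; Bright-Glo luminescence; normalized vs S-PP and bald PP.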
Potency is read from the fitted curve at half-maximal effect.

Row | Structure (SMILES) | activity change, negative = inhibition [%] | Potency | outcome
1 | C[C@H]1C[C@@H](n2c(Nc3ccc(OC(F)(F)F)cc3)nc3cc(CCC(=O)O)ccc32)CC(C)(C)C1 | 2.52 | – | –
2 | COC(C)(C)CCn1nc(Nc2c(C)cccc2C)c2cnc(Nc3ccc(OCCN4CCCC4)c(F)c3)nc21 | – | 11.2 µM (active) | –
3 | CN(C)CCNC(=O)COc1c2cccc1Cc1cccc(c1OCC(=O)NCCN(C)C)Cc1cccc(c1OCC(=O)NCCN(C)C)Cc1cccc(c1OCC(=O)NCCN(C)C)C2 | – | – | inactive [at 11.3 µM]
4 | CNC(=O)c1ccc(Nc2ncc(C(F)(F)F)c(NCc3nccnc3N(C)S(C)(=O)=O)n2)cc1 | – | 0.891 µM (active) | –
5 | Cc1ccc(S(=O)(=O)Cc2nc(-c3ccc(C(=O)NCc4cccnc4)cc3)oc2C)cc1 | -96.2 | – | –
6 | C=C1CCC[C@]2(C)C=C3OC(=O)C(C)=C3C[C@@H]12 | -28.3 | – | –
7 | Nc1cc(COc2c(Cl)cc(C[C@H](N)C(=O)O)cc2Cl)c2oc(-c3ccccc3)nc2c1 | -18.9 | – | –
8 | CCCc1cc(C(=O)N[C@H](Cc2ccc(-c3cccc(OC(F)(F)F)c3)nc2)C(=O)N[C@@H]2CCNC2)sc1C | – | 31.6 µM (active) | –
9 | C[C@H](NC(=O)[C@H]1NCC[C@@H]1O)c1ccc(-c2noc(CCC3CCCC3)n2)cc1 | -92.1 | – | –
10 | COc1ccc2[nH]c(S(=O)Cc3ncc(C)c(OC)c3C)nc2c1 (stereo not drawn) | -98.9 | – | –
11 | NC(=O)c1ccc2nc(-c3ccc(C4(N)CCC4)cc3)c(-c3ccccc3)n2n1 | – | 25.1 µM (active) | –
12 | Cc1c(O)cccc1C(=O)NC(CSc1ccccc1)C(O)CN1CC2CCCCC2CC1C(=O)NC(C)(C)C (stereo not drawn) | – | 31.6 µM (active) | –
13 | O=C(Nc1ccccc1)Nc1ccc(-c2ccc(C(=O)[C@@H]3CCC[C@H]3C(=O)O)cc2)cc1 | -45.3 | – | –
14 | Cc1nc(NC(=O)N2CCC[C@H]2C(N)=O)sc1-c1ccnc(C(C)(C)C(F)(F)F)c1 | -35.1 | – | –
15 | C=C1/C(=C/C=C2\CCCC3(C)[C@@H]([C@H](C)/C=C/C=C/C(O)(CC)CC)CC[C@@H]23)C[C@@H](O)C[C@@H]1O (stereo partly drawn) | – | – | inactive
16 | CNC(=O)c1cccc2cc(Oc3ccnc4cc(OCC5(N)CC5)c(OC)cc34)ccc12 | -98.2 | – | –
17 | CN1CCN(c2ccc(OC(F)(F)F)c(Nc3ncc4c(n3)-c3c(c(C(N)=O)nn3CCO)CC4)c2)CC1 | -77.5 | – | –
18 | COc1cc(OCc2cccc(-c3ccccc3)c2C)cc(OC)c1CN1CCCC[C@H]1C(=O)O | -88.4 | – | –
19 | C[C@]1(C(=O)N(CCCC(=O)O)Cc2cccc(Cl)c2)CCN1C(=O)c1csc2ccccc12 | -20.2 | – | –
20 | O=C(O)C[C@H]1CCc2c1[nH]c1ccc(OCc3ccc(C4CCCC4)c(C(F)(F)F)c3)cc21 | -95.5 | – | –
21 | Cc1[nH]c2ccccc2c1CCNCc1ccc(/C=C/C(=O)NO)cc1 | – | – | inactive
22 | Cc1[nH]nc2ncc(C(=O)N3CCC[C@H]3c3ccc(Cl)cc3)cc12 | -17.3 | – | –
23 | NC(=O)[C@H]1CCS[C@@H]2C[C@]3(CCCN3C(=O)Cc3ccc(NC(=O)COc4ccc(Cl)cc4Cl)cc3)C(=O)N12 | – | 25.1 µM (active) | –
24 | O=C(NO)c1cnc(N2C[C@H]3C[C@@H]2CN3c2cc(C(F)(F)F)ccn2)nc1 | – | – | inactive
25 | C=C1C(=O)O[C@@H]2[C@H]3O[C@]3(C)CC/C=C(\C)CC[C@@H]12 | – | 22.4 µM (active) | –
26 | COc1ccc(-n2cnc3cc(C(=O)N4CCCCC4)ccc32)cc1 | 0.509 | – | –
27 | COc1ccc2c(c1)CC[C@@H]1[C@@H]2CC[C@]2(C)[C@@H](NCCCCCCN3C(=O)C=CC3=O)CC[C@@H]12 | – | – | inactive
28 | CN(C)C/C=C/C(=O)Nc1cccc(C(=O)Nc2cccc(Nc3ncc(Cl)c(-c4c[nH]c5ccccc45)n3)c2)c1 | – | 3.16 µM (active) | –
